We go through 13 compounds from PubChem BioAssay (NCI).

This is part of a sample that, as a whole, favours compounds with a hit. Of some 83,000 tested, about 20% had one in any assay.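 In brief: 96-well plates, 48 h treatment, single concentration, percent growth endpoint.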 Values without a mark were called inactive. The source made the active and inactive calls. Rule for the calls: active = growth percent below 10; inactive = the rest.

Test systems include SR leukemia; RPMI-8226 leukemia; OVCAR-8 ovarian; OVCAR-5 ovarian; OVCAR-4 ovarian; IGROV1 ovarian; OVCAR-3 ovarian; HS 578T breast; NCI/ADR-RES ovarian; SK-OV-3 ovarian.
Common to all, as to assay: NCI-60 one-dose screen, 48 h (100 = growth as untreated, 0 = no growth, -100 = all killed)
Holding throughout (conditions): 10 µM unless noted

On to `O=C1CC2C=CCN2C=C1NC(=O)C1CCCCC1` (stereo not given), for which the growth with SR leukemia is 103%; in the assay with RPMI-8226 leukemia, 107%; with OVCAR-8 ovarian, 109%; in the assay on OVCAR-5 ovarian, 102%; with OVCAR-4 ovarian, 105%; in the assay on IGROV1 ovarian it was 105%. In addition, the growth in the assay with OVCAR-3 ovarian is 98.9%; with HS 578T breast it was 105%; with NCI/ADR-RES ovarian, 98.5%.

With `C[C@@H](CO)[C@@H]1CC[C@]2(C(=O)N3CCN(C)CC3)CC[C@]3(C)[C@H](CC[C@@H]4[C@@]5(C)CC[C@H](O)C(C)(C)[C@@H]5CC[C@]43C)[C@@H]12`, the growth with SR leukemia was -12.4% (active); with RPMI-8226 leukemia it was 38.2%; in the assay with OVCAR-8 ovarian, 80.3%; in the assay on OVCAR-5 ovarian, 101%; with OVCAR-4 ovarian it was 78.3%; in the assay with IGROV1 ovarian, 74%. In addition, the growth in the assay on OVCAR-3 ovarian was 87.7%; with HS 578T breast, 85.2%; with NCI/ADR-RES ovarian it was 84.5%.

For the compound `CNCc1cccc2c1OCCOCCN(C)C(=O)CN(C)S(=O)(=O)c1ccc(cc1)-c1cnc(N)c(n1)C(=O)N2`, the growth was -16.9% (active) with SR leukemia; 88.8% with RPMI-8226 leukemia; 2.03% (active) in the assay with OVCAR-8 ovarian; 33.8% with OVCAR-5 ovarian; 42.4% in the assay on OVCAR-4 ovarian; -25.3% (active) in the assay on OVCAR-3 ovarian. For the same compound, the growth in the assay with HS 578T breast was 63.3%; in the assay with NCI/ADR-RES ovarian, 102%.

Turning to `COc1ccc2c(c1)c(-c1nonc1-c1cn(C)c3ccc(OC)cc13)cn2C`, the growth in the assay on SR leukemia was 16.5%; in the assay on RPMI-8226 leukemia it was 39.9%; with OVCAR-8 ovarian, 52.9%; in the assay on OVCAR-5 ovarian it was 56.2%; with OVCAR-4 ovarian it was 62%; with IGROV1 ovarian it was 46.5%. The growth was 11.4% in the assay with OVCAR-3 ovarian, 34.4% with HS 578T breast and 22.3% in the assay on NCI/ADR-RES ovarian.

As for `CCN(CC)c1ccc(/C=C\c2cc(C)c3cc(C)ccc3n2)cc1`, the growth is 34.2% in the assay with SR leukemia; 17.3% in the assay with RPMI-8226 leukemia; 34.8% in the assay on OVCAR-8 ovarian; 70.9% in the assay on OVCAR-5 ovarian; 50.4% with OVCAR-4 ovarian; 22% in the assay on IGROV1 ovarian. Further, the values for the growth in the assay with OVCAR-3 ovarian and in the assay on HS 578T breast were 33.4% and 42.5%, respectively.

`CCC/C(=N\NC(N)=O)C(OC)OC`: the growth in the assay with SR leukemia was 120%; with RPMI-8226 leukemia it was 121%; with OVCAR-8 ovarian, 98.6%; with OVCAR-5 ovarian it was 97.1%; in the assay on OVCAR-4 ovarian, 89%; in the assay on IGROV1 ovarian, 123%. The growth in the assay on OVCAR-3 ovarian is 104%; in the assay with HS 578T breast it was 125%; in the assay on NCI/ADR-RES ovarian, 99.6%.

As for `CC1(C)CC[C@]2(C(=O)O)CC[C@]3(C)C(=CC[C@@H]4[C@@]5(C)C[C@@H](Cc6cn([C@@H]7O[C@H](CO)[C@@H](O)[C@H](O)[C@H]7O)nn6)[C@H](O)C(C)(C)[C@@H]5CC[C@]43C)[C@@H]2C1`, the growth is 94.7% in the assay on SR leukemia; 103% with RPMI-8226 leukemia; 98.7% in the assay with OVCAR-8 ovarian; 102% in the assay with OVCAR-5 ovarian; 96.6% with OVCAR-4 ovarian; 108% in the assay with IGROV1 ovarian. Also, the figures for the growth in the assay with OVCAR-3 ovarian, in the assay on HS 578T breast and with NCI/ADR-RES ovarian were 104%, 96.8% and 105%, respectively.

Take `CCOC(=O)c1cn2ncnc(Oc3ccc(NC(=O)NC4CC4)c(F)c3)c2c1C`: the growth was 84.6% in the assay with SR leukemia; 84.6% in the assay on RPMI-8226 leukemia; 99.7% in the assay on OVCAR-8 ovarian; 103% in the assay on OVCAR-5 ovarian; 69.7% in the assay on OVCAR-4 ovarian; 99.3% in the assay on IGROV1 ovarian. Also, the growth in the assay with OVCAR-3 ovarian was 113%; in the assay with HS 578T breast it was 103%; in the assay on NCI/ADR-RES ovarian, 99.3%.

Consider `CCOC(=O)C/C(=N\Nc1cc(=O)[nH]c2ccc(Cl)cc12)C(=O)OCC`, for which the growth in the assay with SR leukemia is 47%; in the assay on RPMI-8226 leukemia it was 57.2%; with OVCAR-8 ovarian it was 110%; in the assay on OVCAR-5 ovarian, 98.9%; with OVCAR-4 ovarian, 107%; with IGROV1 ovarian, 97.6%. The growth with OVCAR-3 ovarian is 110%; in the assay with HS 578T breast, 94.9%; with NCI/ADR-RES ovarian it was 95.8%.

`CCCCCCCC/C=C\CCCCCCCCOc1ccc(CC(=O)NCC[N+](C)(C)C)cc1`: the growth is 62.4% with SR leukemia; 40.9% with RPMI-8226 leukemia; 54.8% with OVCAR-8 ovarian; 27.5% in the assay with OVCAR-5 ovarian; 72.2% with OVCAR-4 ovarian; 6.27% (active) in the assay on IGROV1 ovarian. The growth in the assay on OVCAR-3 ovarian is 83.3%; with HS 578T breast it was 76.7%; in the assay on NCI/ADR-RES ovarian, 94.4%.

`N#Cc1c(-c2cccc([N+](=O)[O-])c2)cc(-c2ccc(Nc3nc(Nc4ccc(F)cc4)nc(Nc4ccc(F)cc4)n3)cc2)nc1N`: the growth in the assay on SR leukemia is 62.9%; in the assay on RPMI-8226 leukemia, 52.3%; in the assay on OVCAR-8 ovarian it was 89.1%; in the assay with OVCAR-4 ovarian, 114%; with SK-OV-3 ovarian, 143%; with IGROV1 ovarian, 90.9%. Further, the growth in the assay on OVCAR-3 ovarian was 100%; in the assay with HS 578T breast, 87.9%; with NCI/ADR-RES ovarian, 101%.

For `Cc1[nH]c(C(=O)Nc2ccc(C(N)=O)cc2NC(C)C)c(Cl)c1Cl`, the growth in the assay on SR leukemia was 103%; in the assay with RPMI-8226 leukemia it was 87.8%; with OVCAR-8 ovarian it was 92.4%; in the assay on OVCAR-4 ovarian, 92.4%; with SK-OV-3 ovarian it was 113%; in the assay with IGROV1 ovarian, 85.1%. The figures for the growth in the assay on OVCAR-3 ovarian, in the assay on HS 578T breast and in the assay with NCI/ADR-RES ovarian were 96.3%, 82.6% and 88.2%, respectively.

With `Cc1ncc(C(=O)Nc2ccc(CN3CCN(C)CC3)c(C(F)(F)F)c2)cc1C#Cc1cnc(N)c2ccncc12`, the growth is -41% (active) with SR leukemia; -43.7% (active) in the assay with RPMI-8226 leukemia; -35.5% (active) in the assay with OVCAR-8 ovarian; -16.9% (active) in the assay with OVCAR-4 ovarian; -34.7% (active) in the assay on SK-OV-3 ovarian; -42.5% (active) with IGROV1 ovarian. Moreover, the growth was -43.6% (active) with OVCAR-3 ovarian, -19% (active) with HS 578T breast and -25.1% (active) in the assay on NCI/ADR-RES ovarian.
